Consider 27 compounds from ChEMBL document CHEMBL4513141, “CO-ADD screening of NIH (USA) - Clinical Collection” (2021).

Potency and affinity values are given separately.

One test has as its system Klebsiella pneumoniae. Conditions: Concentration 20 uM; ASSAY_TEST Inhibition of Bacterial Growth; detection method Absorption (OD600); MEDIA CAMHB; plate type 384well; NBS; CORNING #3640; time 18 hr.
A further test deals with Candida albicans. To be noted: 20 µM.
A further test relates to Cryptococcus neoformans. Conditions: Concentration 20 uM; ASSAY_TEST Inhibition of Fungal Growth; detection method Resazurin; Absorption (OD600-OD570); plate type 384well; NBS; CORNING #3640. On the technique in general: Alamar Blue is a resazurin reagent that responds to reducing activity.

The term Inhibition denotes the change of the read-out against control, counted positive when it falls. For `C=CCc1ccc(O)c(-c2ccc(O)c(CC=C)c2)c1` [HONOKIOL], the Inhibition was 7.54% in the test on Klebsiella pneumoniae, 3.92% in the test on Candida albicans and 0.25% with Cryptococcus neoformans.

Consider `CC(C)(C)NC(=O)[C@H]1CC[C@H]2[C@@H]3CC[C@H]4NC(=O)C=C[C@]4(C)[C@H]3CC[C@]12C` [FINASTERIDE], for which the Inhibition in the test on Klebsiella pneumoniae is -7.24%; in the test with Candida albicans, 0.68%; with Cryptococcus neoformans it was -1.89%.

`CC[C@@]1(O)C(=O)OCc2c1cc1n(c2=O)Cc2cc3c(CN(C)C)c(O)ccc3nc2-1.Cl` [TOPOTECAN HYDROCHLORIDE]: the Inhibition in the test on Klebsiella pneumoniae was 17.31%; with Candida albicans it was 1.75%; with Cryptococcus neoformans, -3.31%.

`CNCCC=C1c2ccccc2CCc2ccccc21.Cl` [NORTRIPTYLINE HYDROCHLORIDE]: the figures for the Inhibition with Klebsiella pneumoniae, with Candida albicans and in the test with Cryptococcus neoformans were 11.74%, 1.73% and -10.6%, respectively.

With `C[C@H](N[C@@H](CCc1ccccc1)C(=O)O)C(=O)N1CCC[C@H]1C(=O)O` [ENALAPRILAT ANHYDROUS], the Inhibition with Klebsiella pneumoniae amounted to 8.45%; with Candida albicans, 2.99%; in the test on Cryptococcus neoformans it was 1.01%.

In the case of `O=C1Nc2ccc(Cl)cc2[C@@](C#CC2CC2)(C(F)(F)F)O1` [EFAVIRENZ], the Inhibition with Klebsiella pneumoniae is -2.99%; in the test on Candida albicans, 3.86%; in the test on Cryptococcus neoformans, -5.8%.

For `O=C(O)c1cc(/N=N/c2ccc(S(=O)(=O)Nc3ccccn3)cc2)ccc1O` [SULFASALAZINE], the Inhibition in the test on Klebsiella pneumoniae amounted to 2.94%; in the test on Candida albicans, 8.72%; with Cryptococcus neoformans, 5.13%.

For `CC(C)[N+]1(C)C2CCC1CC(OC(=O)C(CO)c1ccccc1)C2.[Br-]` (stereo unspecified), the Inhibition in the test with Klebsiella pneumoniae was -0.09%; in the test on Candida albicans, 0.17%; with Cryptococcus neoformans it was -6.11%.

On to `CCCN1CCCC[C@H]1C(=O)Nc1c(C)cccc1C.Cl` [ROPIVACAINE HYDROCHLORIDE], for which the Inhibition in the test with Klebsiella pneumoniae was 12.03%; with Candida albicans it was 3.24%; with Cryptococcus neoformans it was -6.59%.

As to `CCOC(=O)C1(CCCCCCOc2ccc(Cl)cc2)CO1` (stereo not drawn) [rac-ETOMOXIR], the Inhibition in the test with Klebsiella pneumoniae was 8.69%; with Candida albicans, 1.76%; with Cryptococcus neoformans, -1.88%.

`CC(=O)CCCCn1cnc2c1c(=O)n(C)c(=O)n2C` [LOMIFYLLINE]: the Inhibition in the test on Klebsiella pneumoniae is 10.43%; in the test on Candida albicans, 2.63%; in the test with Cryptococcus neoformans, -0.96%.

As to `COc1ccc(C2CNC(=O)C2)cc1OC1CCCC1` (stereo unspecified) [ROLIPRAM], the Inhibition with Klebsiella pneumoniae is 19.56%; with Candida albicans, 4.38%; in the test with Cryptococcus neoformans it was -5.22%.

Regarding `CSc1nc2cc(Cl)c(Oc3cccc(Cl)c3Cl)cc2[nH]1` [TRICLABENDAZOLE], the values for the Inhibition with Klebsiella pneumoniae, in the test with Candida albicans and in the test on Cryptococcus neoformans were -0.37%, 7.82% and -2.96%, respectively.

As to `CC(C)C[C@H](NC(=O)[C@@H](O)[C@H](N)Cc1ccccc1)C(=O)O` [UBENIMEX], the figures for the Inhibition in the test with Klebsiella pneumoniae, with Candida albicans and in the test with Cryptococcus neoformans were 12.45%, 0.73% and -0.18%, respectively.

For the compound `CN(C)CCOC(c1ccccc1)c1ccccc1.Cl` [DIPHENHYDRAMINE HYDROCHLORIDE], the Inhibition in the test with Klebsiella pneumoniae was found to be 1.03%; with Candida albicans, 4.49%; with Cryptococcus neoformans, 4.12%.

As for `O=C1CCc2ccc(OCCCCN3CCN(c4cccc(Cl)c4Cl)CC3)cc2N1` [ARIPIPRAZOLE], the Inhibition was 2.6% in the test on Klebsiella pneumoniae, -0.97% with Candida albicans and 6.93% in the test on Cryptococcus neoformans.

`CNC(=C[N+](=O)[O-])NCCSCc1csc(CN(C)C)n1` [NIZATIDINE]: the Inhibition in the test with Klebsiella pneumoniae was 14.45%; in the test with Candida albicans, 0.73%; in the test with Cryptococcus neoformans it was -0.19%.

`CN(C)CC/C=C1/c2ccccc2COc2ccc(CC(=O)O)cc21.Cl` [OLOPATADINE HYDROCHLORIDE]: the figures for the Inhibition in the test on Klebsiella pneumoniae, with Candida albicans and in the test on Cryptococcus neoformans were 3.13%, 4.03% and 4.6%, respectively.

As to `CCC(=O)[N-]S(=O)(=O)c1ccc(-c2c(-c3ccccc3)noc2C)cc1.[Na+]` [PARECOXIB SODIUM], the Inhibition is 7.5% in the test with Klebsiella pneumoniae, 3.16% in the test on Candida albicans and -0.82% in the test with Cryptococcus neoformans.

Turning to `CN(C)CCN(Cc1ccccc1)c1ccccn1.Cl` [TRIPELENNAMINE HYDROCHLORIDE], the Inhibition in the test on Klebsiella pneumoniae is 2.28%; with Candida albicans it was 5.56%; in the test with Cryptococcus neoformans it was 2.92%.

On to `NC(Cc1cc(I)c(Oc2ccc(O)c(I)c2)c(I)c1)C(=O)O` (stereo unspecified) [RATHYRONINE], for which the Inhibition in the test with Klebsiella pneumoniae is 9.96%; with Candida albicans it was 2.19%; with Cryptococcus neoformans, -1.85%.

Take `COC(=O)[C@H](c1ccccc1Cl)N1CCc2sccc2C1` [CLOPIDOGREL]: the Inhibition was 14.99% with Klebsiella pneumoniae, 2.18% in the test with Candida albicans and -8.15% in the test with Cryptococcus neoformans.

For `O=C(NCCN1CCOCC1)c1ccc(Cl)cc1` [MOCLOBEMIDE], the Inhibition with Klebsiella pneumoniae is 9.06%; with Candida albicans, 3.1%; in the test on Cryptococcus neoformans, -2.98%.

For the compound `Cn1cnc([N+](=O)[O-])c1Sc1ncnc2[nH]cnc12` [AZATHIOPRINE], the values for the Inhibition with Klebsiella pneumoniae, in the test with Candida albicans and in the test on Cryptococcus neoformans were 13.95%, 4.62% and -6.38%, respectively.

Turning to `CCN(CC)C(=O)[C@]1(c2ccccc2)C[C@@H]1CN.Cl` [1R,2S-MILNACIPRAN HYDROCHLORIDE], the Inhibition in the test on Klebsiella pneumoniae was 12.52%; in the test on Candida albicans it was 0.44%; with Cryptococcus neoformans, -10.1%.

On to `CCCc1cc(=O)[nH]c(=S)[nH]1` [PROPYLTHIOURACIL], for which the Inhibition in the test with Klebsiella pneumoniae is 16.2%; in the test on Candida albicans, 3.22%; in the test with Cryptococcus neoformans, -1.39%.

On to `O=C1N=C([O-])NC1(c1ccccc1)c1ccccc1.[Na+]` [PHENYTOIN SODIUM], for which the values for the Inhibition in the test with Klebsiella pneumoniae, in the test with Candida albicans and with Cryptococcus neoformans were 7.94%, 2.49% and 1.23%, respectively.
